This is an account of results in PubChem BioAssay AID2314 (National Center for Advancing Translational Sciences (NCATS), 2010).

The whole screen tested about 300,000 compounds, of which about 37,000 (12%) were called active. This excerpt belongs to a sample that is enriched for actives. Values without a mark were called inactive. No stated cut-off is given here; in the data, active means max response mostly above about 13% (no sharp cut-off); inactive means mostly below about 14%.

This assay in a line: Cycloheximide Counterscreen for Small Molecule Inhibitors of Shiga Toxin. Further: read at 38.3 µM for the half of the compounds with a filed dose; 0% is about no effect. The following applies: cell reporter, cycloheximide protein synthesis inhibition counterscreen; stronger effect = higher value. On the technique in general: A counterscreen serves to expose hits that act by an unwanted route or on another target.
As to `CCC(=O)Nc1cccc(NC(=O)CSc2nnc(-c3ccc(NS(C)(=O)=O)cc3)n2C)c1`, the max response is -1.2%.

As to `CN1C(=O)[C@H]2[C@@H](C3CC3)N3C(=O)CN(Cc4ccccc4)C(=O)[C@@]3(C)[C@H]2C1=O`, the max response is -0.826%.

`Cc1c(CNCCc2ccccc2)c(C(=O)O)c(C)n1-c1ccccc1`: the max response is 12.6% (active).

Consider `CCc1nc2sc(C(=O)O)c(N)c2c2c1CCCC2`, for which the max response was -1.77%.

For `CCN(CC)c1ccc2oc(=O)c(C)nc2c1`, the max response is 16.6% (active).

For `Cc1nnc(SCC(=O)N/N=C/c2cn(-c3ccccc3)nc2-c2ccc(F)cc2)n1-c1ccccc1`, the max response was 10.2%.

Turning to `Cc1ccc(-c2cc(C(=O)Nc3nn[nH]n3)c3ccccc3n2)c(C)c1`, the max response is -3.28%.

In the case of `Clc1cccc(Cl)c1OCCOCCNCc1ccccc1`, the max response is 1.5%.

As for `CCC(CC)C(=O)N1CCN(c2cccc(C)c2C)CC1`, the max response was 4.17%.

For `COCc1cc(C)nc(SCC(=O)Nc2cccc(C)c2)c1C#N`, the max response is 5.77%.

`CC1=CC(C)(C)NC(=S)N1c1ccccc1`: the max response was -0.571%.

`Cc1ccnc(NC(=O)C2CCN(S(=O)(=O)c3c(C)c(C)cc(C)c3C)CC2)c1`: the max response was 13.3% (active).

Regarding `CCc1ccc(NC(=O)CC2C(=O)NCCN2C(=S)Nc2ccccc2)cc1` (configuration not stated), the max response is 5.14%.

Take `Cc1ccc(C(=O)NNC(=O)c2cc3cc4ccccc4nc3s2)cc1`: the max response was -2.84%.

Turning to `CCOC(=O)C(C)n1cnc2scc(-c3ccc(C)c(C)c3)c2c1=O` (configuration not stated), the max response was -0.876%.

On to `O=C(CN1CCN(c2ncccn2)CC1)Nc1ccccc1C(F)(F)F`, for which the max response is -6.89%.

`Cc1cc(C)c([N+](=O)[O-])cc1-c1ccc(/C=N/NC(=O)c2nonc2N)o1`: the max response is 8.92%.

As to `CN(C)c1ccc(C(CNC(=O)c2ccc(F)cc2)c2c[nH]c3ccccc23)cc1` (configuration not stated), the max response was -1.36%.

In the case of `N/C(=N\OC(=O)Cc1ccccc1[N+](=O)[O-])c1ccc(Br)cc1`, the max response is 11.4%.

Regarding `O=C(Nc1nnc(SCc2ccccc2)s1)c1ccco1`, the max response is 23.3% (active).

Take `COc1ccc(C)cc1NC(=O)Nc1ccccc1SC`: the max response is 0.774%.

On to `COc1ccc(S(=O)(=O)N2CCN(C(=O)NC3CCCCC3)CC2)cc1`, for which the max response is 1.04%.

Turning to `C=CCN(c1ccc(C(N)=O)cc1)S(C)(=O)=O`, the max response is -1.24%.

For `O=C(CCc1nnc2ccc(NCc3ccccc3Cl)nn12)NCC1CCN(C2CCCC2)C1` (configuration not stated), the max response was -4.64%.

In the case of `O=C(Nc1ccccc1-c1ccccc1)c1ccccc1[N+](=O)[O-]`, the max response was -3.24%.

With `O=C(Cc1c(O)c2ccccc2[nH]c1=O)NCc1ccccc1`, the max response was -2.53%.

Take `Cc1noc(NS(=O)(=O)c2ccc(N/C=C/C(=O)c3ccccc3)cc2)c1C`: the max response is 38.5% (active).

In the case of `Cc1ccc(C(=O)O)cc1-c1ccc(/C=C2\SC(=O)N(CC(=O)Nc3ccc4c(c3)OCO4)C2=O)o1`, the max response was -2.31%.

With `COc1ccc(CCC(=O)OCC(=O)Nc2ccc(C)c(S(=O)(=O)N(C)C)c2)cc1`, the max response is -1.02%.

For the compound `Cc1ccc(S(=O)(=O)/N=C(/Nc2ccc3[nH]c(=O)[nH]c3c2)c2ccccc2)cc1`, the max response is -2.26%.

As to `CCOC(=O)c1c(NC(C)=O)sc2c(O)c(Br)ccc12`, the max response was -7.21%.

`COC(=O)N/N=C/c1ccc(/C=N/NC(=O)OC)cc1`: the max response is -2.42%.

For the compound `CCO[C@H]1OC(C(=O)NCc2ccccc2)=C[C@@H](c2coc3ccccc3c2=O)[C@@H]1CCCO`, the max response is -1.05%.

Take `CCCNC(=O)C(=O)Nc1cc2c3c(c1)CCC(=O)N3CCC2`: the max response is -6.21%.

As for `C/C(=N\NS(=O)(=O)c1ccccc1)c1c(O)cc(C)oc1=O`, the max response is 3.15%.

As to `COc1cccc(C(O)Cc2nc3ccccc3n2C)c1OC` (configuration not stated), the max response was 20.6% (active).

Regarding `CCc1ccc(NC(=O)Cn2ncn3c(cc4ccccc43)c2=O)cc1`, the max response was -4.36%.

Consider `O=C(c1ccccc1)c1ccc(OC(=O)N2CCCC2)cc1`, for which the max response is 37.5% (active).

With `Cc1ccc(S(=O)(=O)N2CCN(C)CC2)cc1`, the max response was 1.47%.

For `COCCn1c(=O)[nH]c(=O)c2cc(C(=O)c3cc(OC)ccc3O)cnc21`, the max response is -3.24%.

As to `C/C(=N\Nc1nc2ccccc2[nH]1)c1cccs1`, the max response is 36.7% (active).

For `O=C(Nc1ccc(-c2ccc3nncn3n2)cc1)C1CCCCC1`, the max response was 16% (active).

`Cc1ccc(NC(=O)Cc2nnc(SCC(=O)Nc3nncs3)n2C)cc1`: the max response was -3.09%.

For the compound `C=CCNC(=O)COc1coc(CN2CCN(Cc3ccccc3)CC2)cc1=O`, the max response is -1.91%.

As for `O=c1o[nH]c(-c2ccccc2)c1N=Nc1c(F)cccc1Cl`, the max response is 6.23%.

For the compound `COc1ccc(C(=O)ON=C2c3ccccc3-c3ccccc32)cc1OC`, the max response was -2.66%.

As to `CC(=O)c1ccc(NC(=O)c2ccc(-n3cncn3)c([N+](=O)[O-])c2)cc1`, the max response was 5.03%.

Take `COc1ccc(/C=C/c2c(-c3cccc(C)c3)oc3ccc(-c4ccc5c(c4)OCO5)cc23)cc1`: the max response is -3.1%.

On to `O=C(COc1ccc(Cl)cc1)Nc1ccc2c(c1)OCO2`, for which the max response is 15.8% (active).

Consider `Cc1ccc(C)c(NC(=O)NNC(=O)c2ccc3ccccc3c2O)c1`, for which the max response is 3.4%.

Consider `CCOc1ccc2nc(C(=O)N3CCCC(C)C3)sc2c1` (configuration not stated), for which the max response is 105% (active).

As for `CCOc1ccccc1CN1CCN(C2CCC2)CC1CCO` (configuration not stated), the max response is -0.61%.

As to `Cc1cc(Br)ccc1NC(=S)NC1CCCC1`, the max response was 30.4% (active).

`O=C(c1ccc2c(c1)OCO2)N1CCN(C(=O)c2ccco2)CC1`: the max response is -3.05%.

For `COc1ccc(NC(=O)C2CCCN(S(=O)(=O)c3cccc4cccnc34)C2)cc1` (configuration not stated), the max response was -0.912%.

Turning to `Cc1ccc(CNC(=O)CC2Sc3ccccc3NC2=O)cc1` (configuration not stated), the max response was -1.23%.

`Cc1ccc(CCNC(=O)c2ccc3nc4ccccc4c(=O)n3c2)cc1`: the max response was 4.5%.

Consider `Cc1ccc(Cn2ccc(NC(=O)C3C4CCC(C4)C3C(=O)O)n2)cc1` (configuration not stated), for which the max response was 1.94%.

Take `O=C1CCCCN1CCCC(=O)N1CCCC(Nc2ccc(F)cc2)C1` (configuration not stated): the max response is 2.17%.

For `O=C(NCCN1C(=O)S/C(=C\c2cccnc2)C1=O)c1ccc(S(=O)(=O)N2CCCC2)cc1`, the max response is 7.82%.

In the case of `COc1ccc2c(c1)cc1n2CCN=C1NN`, the max response was 64.4% (active).

`COc1cccc(CNS(=O)(=O)c2ccc3c(c2)N(C(C)=O)CCS3)c1`: the max response is 3.83%.

For the compound `COc1ccc(C(=O)C2CCCN(S(=O)(=O)c3cccc(C)c3)C2)c(C)c1` (configuration not stated), the max response is 1.12%.

With `CCC(=O)c1ccc(OCC(O)Cn2nc(C)c(C(C)=O)c2C)cc1` (configuration not stated), the max response is -6.71%.

For the compound `CCN(CC)C(=O)c1sc2nc(-c3ccccc3)ccc2c1N`, the max response is 63.5% (active).

Turning to `CCOC(=O)c1c(NC(=O)Cn2nc(C(F)(F)F)cc2C)sc2c1CCC2`, the max response is 4.3%.

For `Cc1ccc2c(c1)N(C(=O)CCC(=O)N1CCc3ccccc3C1)CCO2`, the max response was 13.8%.

Regarding `CCOc1ccc(NC(=S)N2CCC(NC(=O)c3ccccc3)CC2)cc1`, the max response is -1.64%.

Regarding `C/C=C(\C)C(=O)NCCN1C2=NC[C@H](Cc3ccc(O)cc3)N2C[C@@H]1Cc1ccc(OC)cc1`, the max response was 0.212%.

In the case of `CCCn1c(C(C)Nc2nc(-c3ccc(C)cc3)cs2)nc2cc(Cl)c(N3CCCCC3)cc21` (configuration not stated), the max response was -2.37%.

`COC(=O)C1=C(C)N(C(C)c2ccccc2)C(=O)/C1=C\c1ccco1` (configuration not stated): the max response was 12.5%.

`C/C=C/C(=O)OCc1csc(CC(=O)Nc2ccccc2C)n1`: the max response is 7.73%.

As for `O=c1c2ccccc2nc(-c2ccco2)n1-c1ccc(Br)cn1`, the max response was -3.55%.

For `Cc1noc(C)c1CSc1nc2cc(S(=O)(=O)N3CCOCC3)ccc2o1`, the max response was -1.38%.

With `Cc1ccccc1CN1CCNC(=O)C1CC(=O)NCCC1=CCCCC1` (configuration not stated), the max response was -4.14%.

With `CC(NC(=O)COC(=O)c1ccc2c(c1)OCO2)c1ccccc1` (configuration not stated), the max response was 7.94%.

For `S=C(NNC(=S)NC1CC2CCC1C2)NC1CC2C=CC1C2` (configuration not stated), the max response was 4.61%.

Regarding `COC(=O)c1ccc(CSc2ccc3nnc(-c4ccccc4)n3n2)o1`, the max response was 15.3%.

`CS(=O)(=O)Nc1cccc(-c2cn3ccccc3n2)c1`: the max response was 19.3% (active).

`CCOC(=O)c1ccc(NC(=O)Cc2cccs2)cc1`: the max response is 33% (active).

Regarding `CCN(CC)c1ccc(NC(=O)CN2CCN(c3ccccn3)CC2)cc1`, the max response is -3.57%.

For the compound `O=C(NNC(=O)C(O)c1ccccc1)NC1CCCCC1` (configuration not stated), the max response was -2.85%.

In the case of `COc1cc(Cl)ccc1OCc1cc(C(=O)N2CC[C@@H]3CCCC[C@H]3C2)no1`, the max response is 38.6% (active).

For the compound `COCCNC(=O)CSc1nc2sccc2c(=O)n1-c1ccccc1`, the max response is -7.71%.

Take `CCC1=Nc2cc(C(=O)NCCCN3CCOCC3)ccc2Sc2ccc(Br)cc21`: the max response was -2.78%.

Regarding `CCCCCN(C(=O)CCC(=O)OCC(=O)NCc1ccc(OC)cc1)c1c(N)n(CCCC)c(=O)[nH]c1=O`, the max response was -0.685%.

With `NS(=O)(=O)c1ccc(-c2ccc(/C=C3\SC(=O)NC3=O)o2)cc1`, the max response is -2.44%.

On to `Cc1cc2nc(SCCN3CCOCC3)[nH]c2cc1C`, for which the max response was 32.3% (active).

On to `Cc1cc2c(cc1C)N(C(=O)CN1C(=O)c3ccccc3C1=O)C(C)(C)c1ssc(=S)c1-2`, for which the max response is -0.934%.

On to `Cc1ccc(C)c(NC(=O)C2Cc3ccccc3CN2C(=O)OCc2ccccc2)c1` (configuration not stated), for which the max response was -3.28%.

Consider `CN1CCN(CCNC(=O)Nc2ccccc2[N+](=O)[O-])CC1`, for which the max response is -3.83%.

On to `Cc1ccc(NC(=O)c2nc[nH]c2C(=O)N[C@@H](CCCCNC(=O)OC(C)(C)C)C(=O)OC(C)(C)C)cc1`, for which the max response was -3.36%.
